Data from PubChem BioAssay AID463173 (ICCB-Longwood Screening Facility, Harvard Medical School, 2010).
Out of some 52,000 compounds screened, about 4,300 (8.3%) were called active. This is one part of a sample in which actives are shown more often than they occur. No stated cut-off is given here; in the data, active means survival mostly below about 52% (no sharp cut-off); inactive means mostly above about 56%.

What follows are compounds tested on DeltatarO mutant (assay: S. aureus survival, RN4220 and DeltatarO strains – OD600, teichoic acid synthesis inhibitors, primary screen (AID 463173)). Conditions: S. aureus RN4220 wild type/DeltatarO growth, OD600, 18 h, hits give low values, screened at 18.75 µg/mL (by protocol).

Structure (SMILES)	survival
COc1ccccc1C(O)(C(=O)NNc1cccc(Br)n1)c1ccccc1OC	73% (inactive)
COc1ccc(NC(=O)c2c(NC(=O)c3ccncc3)sc3c2CCC(C(C)(C)C)C3)cc1 (configuration not stated)	41% (active)
O=[N+]([O-])c1cc(-c2nc(-c3cccnc3)no2)ccc1NCc1ccccc1	63% (inactive)
Clc1ccc(CSc2nncn3c2cc2occc23)cc1	47% (inactive)
Cc1cc(Nc2ccc(Cl)cc2C)nc(-n2nc(C)cc2C)n1	74% (inactive)
CCOc1ccc(C(=O)Nc2cccc(NC(=O)c3ccc(C(C)(C)C)cc3)c2)cc1Br	81% (inactive)
Cn1c(=O)n(C)c2cc(N3CCOCC3)c(NS(=O)(=O)c3ccc(C(C)(C)C)cc3)cc21	81% (inactive)
CN(c1ccccc1)S(=O)(=O)c1nnc(NC(=O)COc2ccccc2)s1	56% (inactive)
O=C(CSc1nc2ccccc2nc1Cc1ccc(Cl)cc1)N1CCN(c2ccccc2F)CC1	71% (inactive)
Cc1ccc(-c2cc(C(=O)Oc3ccccc3Cl)no2)cc1C	-1% (active)
CCCn1c(NCc2ccc(N(CC)CC)cc2)nc2ccccc21	29% (active)
Cc1ccc(CNC(=O)c2cnc(N3CCCCC3)c3ccccc23)cc1	80% (inactive)
COc1cccc(-n2c(SCC(=O)Nc3nnc(C)s3)nc3c([nH]c4ccccc43)c2=O)c1	60% (inactive)
CCOc1ccc(CCNC(=O)CCn2c(=O)c3cccn3c3cccnc32)cc1	89% (inactive)
COc1ccc(NC(=O)N2CCOc3ccc(Cl)cc32)cc1	44% (active)
CCS(=O)(=O)N1CCc2cc(C(=O)Nc3ccc(C(=O)OC)cc3)ccc21	49% (inactive)
CCC(=O)Nc1ccc2nc3c(=O)n(C)c(=O)n(C)c3nc2c1	66% (inactive)
COc1cccc(C(=O)NC(=O)Nc2ccc(-n3nc(C(F)(F)F)cc3C(F)(F)F)cc2)c1	81% (inactive)
COc1cc(SC)ccc1C(=O)NCc1ccccc1	95% (inactive)

Structure (SMILES)	survival
CCCCNc1nc2c(c(=O)n(Cc3ccccc3)c(=O)n2C)n1C	66% (inactive)
CCc1nn(CC(=O)NCc2ccccc2)c(=O)c2cccn12	69% (inactive)
CCc1ccc(N(CC(=O)NCC2CCCO2)S(C)(=O)=O)cc1 (configuration not stated)	66% (active)
Cc1ccc(CN2C(=O)c3ccccc3Sc3ccc(C(=O)NCCCN4CCOCC4)cc32)cc1	126% (inactive)
O=C(COCc1cc(-c2cccs2)on1)N1CCN(c2ccccc2)CC1	72% (inactive)
O=C(Oc1ccc(Cl)cc1)c1cc(-c2ccc3c(c2)OCCO3)on1	116% (inactive)
CN(C)c1ccc(C(CNC(=O)COc2ccc(Cl)cc2)N2CCOCC2)cc1 (configuration not stated)	55% (inactive)
COc1ccc(CC(=O)N(Cc2nc(-c3ccc(C)cc3)no2)C(C)C)cc1	31% (active)
Cc1ccc(Cn2c(SCC(=O)C(C)(C)C)nc3ccsc3c2=O)cc1	77% (inactive)
Cc1ccc(-n2nc(C)c3c(C(=O)NCCc4ccc(S(N)(=O)=O)cc4)cc(C)nc32)cc1	118% (inactive)
O=C(Nc1ccc2oc(-c3cccnc3)nc2c1)c1cccc(Br)c1	62% (inactive)
COc1ccccc1C(=O)Nc1ccc2nc(N3CCC(C)CC3)cc(C)c2c1	3% (active)
O=C(CN1C(=O)C2(SCC(=O)N2c2cccc(Cl)c2)c2ccccc21)NCCc1ccccc1 (configuration not stated)	104% (inactive)
CN(Cc1ccccc1)C(=O)C1CCN(S(C)(=O)=O)CC1	80% (inactive)
COc1cccc(C(=O)Nc2ccc(-c3nc4ccc(C)cc4s3)cc2)c1OC	49% (inactive)
CCOC(=O)Cn1c(=O)n(-c2ccccc2OC)c2nc(-c3cccc(F)c3)nc(C(N)=O)c21	64% (inactive)
O=C(Nc1nnc(S(=O)(=O)Nc2ccccc2)s1)c1ccccc1Cl	52% (inactive)
CCOc1ccccc1NC(=O)CC(c1ccc(F)cc1)N1Cc2ccccc2C1=O (configuration not stated)	99% (inactive)
CCc1ccc(-c2nc(CN3CCC(C(=O)NCCc4ccc(C)cc4)CC3)c(C)o2)cc1	95% (inactive)

Structure (SMILES)	survival
Cc1ccc(-c2nc(S(=O)(=O)c3ccc(F)cc3)c(N3CCN(c4ccccc4)CC3)o2)cc1	72% (inactive)
O=C(Nc1ccccc1C(=O)OCc1cc(=O)n2c3c(sc2n1)CCCC3)c1ccc(F)cc1	106% (inactive)
COc1ccc(N2CCN(CC(O)COc3ccc(C(C)(C)C)cc3)CC2)cc1 (configuration not stated)	84% (inactive)
O=C(Nc1nc2n(n1)C(c1ccc(F)cc1)C=C(c1ccccc1)N2)c1ccc(Cl)cc1 (configuration not stated)	48% (inactive)
Cc1ccccc1CN1C(=O)c2ccccc2Sc2ccc(C(=O)NCCc3ccccc3)cc21	101% (inactive)
Cc1cc(-c2ccc(C)c(S(=O)(=O)N(C(C)C)C3CCCCC3)c2)on1	88% (inactive)
CCN(CC)c1ccc(NC(=O)c2sc3ccccc3c2Cl)cc1	-2% (active)
Cc1ccc(-c2ccc(=O)n(Cc3ccc(F)cc3)n2)cc1	50% (inactive)
O=C(CN1C(=O)COc2ccc(S(=O)(=O)N3CCOCC3)cc21)N1CCN(c2ccccc2)CC1	116% (inactive)
Cc1oc(-c2cccc(Cl)c2)nc1CN1CCC(C(=O)NCCCN2CCN(c3ccc(F)cc3)CC2)CC1	119% (inactive)
COc1ccc(-c2cc3nc(-c4ccccc4)cc(C(F)(F)F)n3n2)cc1	58% (inactive)
CCC(Oc1ccccc1)C(=O)Nc1cccc(OCc2cc(=O)n3cccc(C)c3n2)c1 (configuration not stated)	128% (inactive)
C#CCSc1nc(-c2ccccc2)cc(-c2ccccc2)c1C#N	40% (active)
Cc1ccccc1OCC(=O)Nc1ccc2[nH]c(=O)sc2c1	133% (inactive)
O=c1cc(-c2ccc(F)cc2)nc(SCc2nc(-c3cccc(C(F)(F)F)c3)no2)[nH]1	99% (inactive)
CCSc1nnc(CNc2ccc(F)cc2)n1CC1CCCO1 (configuration not stated)	91% (inactive)
CCS(=O)(=O)c1ncc(Cl)c(C(=O)Nc2c(C(=O)Nc3cccc(C)c3)oc3ccccc23)n1	67% (inactive)
CN(C)Cn1c(O)c(N=NC(=O)c2ccccc2)c2ccccc21	93% (inactive)
CCc1ccc(-c2nn(-c3ccc(OC)cc3)c3c2cnc2ccc(OC)cc23)cc1	14% (active)
